{"source": "paper PMC8384837", "about": "“Expanding the binding specificity for RNA recognition by a PUF domain”", "experiment_in_all_cases": "yeast three-hybrid, YBZ-1, SC-Leu-His + 0.5 mM 3-AT, 4 days", "conditions_in_all_cases": "tags: N-Gal4 AD-HA kept; label: inside an RPR1-promoter hybrid RNA with tandem MS2 sites; ssRNA", "key": {"PUM1 PUF domain R3-TRP": {"molecular_target": "PUM1 PUF domain R3-TRP (Homo sapiens, UniProt Q14671 828-1176, C935T;Q939P)", "how_it_was_run": "(§1)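 Each repeat of the Pumilio-1 PUF domain was randomized at its three base-contacting residues, and these libraries were co-expressed from a centromeric plasmid with matching RNA elements in strain YBZ-1. After four days on SC-Leu (input) or SC-Leu-His + 0.5 mM 3-AT (selection), the repeat regions were PCR-amplified and Illumina-sequenced. The interaction score compares variant frequency between input and selection as a log change, computed in log2 with a pseudocount of 1 for absent variants.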"}, "PUM1 PUF domain R3-FWR": {"molecular_target": "PUM1 PUF domain R3-FWR (Homo sapiens, UniProt Q14671 828-1176, C935F;R936W;Q939R)", "how_it_was_run": "as §1"}, "PUM1 PUF domain R7-CCR": {"molecular_target": "PUM1 PUF domain R7-CCR (Homo sapiens, UniProt Q14671 828-1176, S1079C;N1080C;E1083R)", "how_it_was_run": "as §1"}, "PUM1 PUF domain R6-SWQ": {"molecular_target": "T1, PUM1 PUF domain R6-SWQ (Homo sapiens, UniProt Q14671 828-1176, N1043S;Y1044W)", "T1 sequence": "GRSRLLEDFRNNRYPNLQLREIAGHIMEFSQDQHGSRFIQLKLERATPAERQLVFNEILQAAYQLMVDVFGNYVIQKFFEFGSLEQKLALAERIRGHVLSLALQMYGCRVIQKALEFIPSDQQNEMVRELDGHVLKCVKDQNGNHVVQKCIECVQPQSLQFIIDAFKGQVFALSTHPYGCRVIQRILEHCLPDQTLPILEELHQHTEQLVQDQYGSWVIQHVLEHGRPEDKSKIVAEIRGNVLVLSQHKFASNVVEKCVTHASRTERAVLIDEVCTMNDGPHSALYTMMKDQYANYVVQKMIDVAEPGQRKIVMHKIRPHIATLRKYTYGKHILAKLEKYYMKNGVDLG", "how_it_was_run": "as §1"}, "PUM1 PUF domain R4-WGW": {"molecular_target": "PUM1 PUF domain R4-WGW (Homo sapiens, UniProt Q14671 828-1176, N971W;H972G;Q975W)", "how_it_was_run": "as §1"}, "PUM1 PUF domain R5-LHR": {"molecular_target": "PUM1 PUF domain R5-LHR (Homo sapiens, UniProt Q14671 828-1176, C1007L;R1008H;Q1011R)", "how_it_was_run": "as §1"}, "PUM1 PUF domain R8-TRR": {"molecular_target": "PUM1 PUF domain R8-TRR (Homo sapiens, UniProt Q14671 828-1176, N1122T;Y1123R;Q1126R)", "how_it_was_run": "as §1"}, "PUM1 PUF domain R3-GFD": {"molecular_target": "PUM1 PUF domain R3-GFD (Homo sapiens, UniProt Q14671 828-1176, C935G;R936F;Q939D)", "how_it_was_run": "as §1"}, "PUM1 PUF domain R4-PHQ": {"molecular_target": "PUM1 PUF domain R4-PHQ (Homo sapiens, UniProt Q14671 828-1176, N971P)", "how_it_was_run": "as §1"}, "PUM1 PUF domain R1-KKT": {"molecular_target": "PUM1 PUF domain R1-KKT (Homo sapiens, UniProt Q14671 828-1176, S863K;R864K;Q867T)", "how_it_was_run": "as §1"}}}
{"sequence": "GGCUAGAACUAGUGGAUCCCCCGGCGCCCGGCGGCUCGAGCCCGGGUAAGUGUAAUUAGUCUGCAUGCCGCCGGGCGCCAUGCCUGCAGGUCGACUCUAGAAAACAUG", "values": [{"measurement": "binding signal", "setting": "PUM1 PUF domain R3-TRP", "result": "1.29 log2 enrichment (interaction score)"}, {"measurement": "binding signal", "setting": "PUM1 PUF domain R3-FWR", "result": "2.94 log2 enrichment (interaction score)"}]}
{"sequence": "GGCUAGAACUAGUGGAUCCCCCGGCGCCCGGCGGCUCGAGCCCGGGUAAGUCUAAAUAGUCUGCAUGCCGCCGGGCGCCAUGCCUGCAGGUCGACUCUAGAAAACAUG", "values": [{"measurement": "binding signal", "setting": "PUM1 PUF domain R7-CCR", "result": "3.07 log2 enrichment (interaction score)"}]}
{"sequence": "GGCUAGAACUAGUGGAUCCCCCGGCGCCCGGCGGCUCGAGCCCGGGUAAGUGAAAAUAGUCUGCAUGCCGCCGGGCGCCAUGCCUGCAGGUCGACUCUAGAAAACAUG", "values": [{"measurement": "binding signal", "setting": "PUM1 PUF domain R6-SWQ", "result": "2.27 log2 enrichment (interaction score)"}]}
{"sequence": "GGCUAGAACUAGUGGAUCCCCCGGCGCCCGGCGGCUCGAGCCCGGGUAAGUGUAAAUAGUCUGCAUGCCGCCGGGCGCCAUGCCUGCAGGUCGACUCUAGAAAACAUG", "values": [{"measurement": "binding signal", "setting": "PUM1 PUF domain R3-TRP", "result": "4.51 log2 enrichment (interaction score)"}, {"measurement": "binding signal", "setting": "PUM1 PUF domain R4-WGW", "result": "3.2 log2 enrichment (interaction score)"}, {"measurement": "binding signal", "setting": "PUM1 PUF domain R5-LHR", "result": "3.11 log2 enrichment (interaction score)"}, {"measurement": "binding signal", "setting": "PUM1 PUF domain R3-FWR", "result": "0.88 log2 enrichment (interaction score)"}, {"measurement": "binding signal", "setting": "PUM1 PUF domain R8-TRR", "result": "1.14 log2 enrichment (interaction score)"}, {"measurement": "binding signal", "setting": "PUM1 PUF domain R3-GFD", "result": "5.65 log2 enrichment (interaction score)"}]}
{"sequence": "GGCUAGAACUAGUGGAUCCCCCGGCGCCCGGCGGCUCGAGCCCGGGUAAGUGUACAUAGUCUGCAUGCCGCCGGGCGCCAUGCCUGCAGGUCGACUCUAGAAAACAUG", "values": [{"measurement": "binding signal", "setting": "PUM1 PUF domain R4-PHQ", "result": "2.14 log2 enrichment (interaction score)"}, {"measurement": "binding signal", "setting": "PUM1 PUF domain R4-WGW", "result": "2 log2 enrichment (interaction score)"}]}
{"sequence": "GGCUAGAACUAGUGGAUCCCCCGGCGCCCGGCGGCUCGAGCCCGGGUAAGUGGAAAUAGUCUGCAUGCCGCCGGGCGCCAUGCCUGCAGGUCGACUCUAGAAAACAUG", "values": [{"measurement": "binding signal", "setting": "PUM1 PUF domain R6-SWQ", "result": "3.61 log2 enrichment (interaction score)"}]}
{"sequence": "GGCUAGAACUAGUGGAUCCCCCGGCGCCCGGCGGCUCGAGCCCGGGUAAGCGUAAAUAGUCUGCAUGCCGCCGGGCGCCAUGCCUGCAGGUCGACUCUAGAAAACAUG", "values": [{"measurement": "binding signal", "setting": "PUM1 PUF domain R8-TRR", "result": "2.73 log2 enrichment (interaction score)"}]}
{"sequence": "GGCUAGAACUAGUGGAUCCCCCGGCGCCCGGCGGCUCGAGCCCGGGUAAGUGUAUAUAGUCUGCAUGCCGCCGGGCGCCAUGCCUGCAGGUCGACUCUAGAAAACAUG", "values": [{"measurement": "binding signal", "setting": "PUM1 PUF domain R4-PHQ", "result": "7.3 log2 enrichment (interaction score)"}, {"measurement": "binding signal", "setting": "PUM1 PUF domain R4-WGW", "result": "3.62 log2 enrichment (interaction score)"}]}
{"sequence": "GGCUAGAACUAGUGGAUCCCCCGGCGCCCGGCGGCUCGAGCCCGGGUAAGUGUAAAUCGUCUGCAUGCCGCCGGGCGCCAUGCCUGCAGGUCGACUCUAGAAAACAUG", "values": [{"measurement": "binding signal", "setting": "PUM1 PUF domain R1-KKT", "result": "3.84 log2 enrichment (interaction score)"}]}
